Measured values published in PubChem BioAssay (EPA / NIEHS).
“And” between values parts separate entries of the source, which are not always exact repeats. Identical values can stand only once. Some compounds were tested as several samples or in several runs, with calls that do not always agree. The source made the active and inactive calls. The calls were made as follows: active = hit-call score of the fitted dose curve at least 0.9, where 1 is the maximum; inactive = score below 0.9.

What was measured:
[1] = CCTE_Padilla_ZF_Score.General: CCTE's 144 Hour Post-fertilization zebrafish Assay Score for General Malformation, Padilla Lab (AID 2284411)
How it was run: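 Malformation, death and hatching were scored at 6 dpf by two blinded observers under a stereo microscope. Embryos were dosed singly from 6-8 hpf in sealed plates of 10% Hanks' at 26C and rinsed on 5 dpf; DMSO baseline.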

[2] = Tanguay_ZF_120hpf_TCHR: Oregon State University Tanguay Lab 120 Hour Post-fertilization zebrafish Assay for Touch Responsive (AID 2284403)
How it was run: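 Binary touch-response calls are made at 120 hpf in 5D wild-type zebrafish larvae. These larvae were dechorionated with pronase and exposed singly from 6 hpf in sealed, dark plates at 28 °C with 0.64% DMSO final; dead embryos are excluded.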

[3] = Tanguay_ZF_120hpf_ANY: Oregon State University Tanguay Lab 120 Hour Post-fertilization zebrafish Assay for Any Mortality and Malformation (AID 2284404)
How it was run: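 Dechorionated Tropical 5D wild-type embryos, one per well from 6 hpf, static exposure in sealed, dark plates at 28C until 120 hpf, 0.64% DMSO final. Brightfield scoring of mortality and malformations as binary presence/absence, pooling 13 morphology endpoints.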

[4] = CCTE_Padilla_ZF_Score.Craniofacial: CCTE's 144 Hour Post-fertilization zebrafish Assay Score for Craniofacial Malformation, Padilla Lab (AID 2284405)
Protocol: (§1) CCTE_Padilla_ZF_Phenotype_Score is a whole embryo, multiplexed assay using zebrafish ova exposed for 144 hours post fertilization on a 96-well plate.CCTE_Padilla_ZF_Score.Craniofacial is one of one assay component(s) measured or calculated from the CCTE_Padilla_ZF_Phenotype_Score assay. It is designed to make measurements of zebrafish development as detected with brightfield microscopy of developing zebrafish embryos.Data from the assay component CCTE_Padilla_ZF_Score.Craniofacial was analyzed into 1 assay endpoints. This assay endpoint, CCTE_Padilla_ZF_Score.Craniofacial, was analyzed in the positive analysis fitting direction relative to DMSO as the negative control and baseline of activity. Using a type of viability reporter, gain-of-signal activity can be used to understand changes in developmentals as they relate to the whole embryo. To generalize the intended target to other relatable targets, this assay endpoint is annotated to the zebrafish development intended target family, where the subfamily is craniofacial morphogenesis.
(§2) Zebrafish husbandry: Wild type adult zebrafish (Danio rerio; undefined outbred stock obtained from Aquatic Research Organisms, Hampton, NH, 03842) were housed in an AAALAC-approved animal facility at 28C with a 14:10 h light: dark cycle (lights on at 08:30 h). […]

[5] = CCTE_Padilla_ZF_Score.Edema: CCTE's 144 Hour Post-fertilization zebrafish Assay Score for Edema Malformation, Padilla Lab (AID 2284406)
Protocol: as §1, with “plate.CCTE_Padilla_ZF_Score.Edema” for “plate.CCTE_Padilla_ZF_Score.Craniofacial”, “CCTE_Padilla_ZF_Score.Edema” for “CCTE_Padilla_ZF_Score.Craniofacial”, “CCTE_Padilla_ZF_Score.Edema,” for “CCTE_Padilla_ZF_Score.Craniofacial,”, “embryonic edema.” for “craniofacial morphogenesis.”
as §2

[6] = CCTE_Padilla_ZF_Score.Spine: CCTE's 144 Hour Post-fertilization zebrafish Assay Score for Spine Malformation, Padilla Lab (AID 2284407)
How it was run: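 Spine malformation scored at 6 dpf by two independent blinded observers under stereomicroscope, after static sealed exposure from 6–8 hpf at 26C in Hanks' solution with rinse on 5 dpf. Positive-direction fit against DMSO control.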

[7] = CCTE_Padilla_ZF_Score.Swim_bladder: CCTE's 144 Hour Post-fertilization zebrafish Assay Score for Swim Bladder Malformation, Padilla Lab (AID 2284408)
How it was run: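 Swim bladder inflation scored at 6 dpf by two blinded observers under a stereo microscope. Exposure ran from 6–8 hpf in sealed wells of 10% Hanks' at 26C, with rinsing at 5 dpf; DMSO served as baseline.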

[8] = CCTE_Padilla_ZF_Score.Position: CCTE's 144 Hour Post-fertilization zebrafish Assay Score for Position, Padilla Lab (AID 2284409)
How it was run: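 Wild-type zebrafish embryos (with chorions) exposed singly from 6–8 hpf in sealed wells of Hanks' solution at 26C, rinsed at 5 dpf. At 6 dpf, blinded assessors scored abnormal water-column position by brightfield stereomicroscopy, relative to DMSO.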

[9] = CCTE_Padilla_ZF_Score.Living: CCTE's 144 Hour Post-fertilization zebrafish Assay Score for Viability, Padilla Lab (AID 2284410);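 also: larval death at 6 dpf judged by absent heartbeat or coagulation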
How it was run: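 Mortality at 6 dpf, judged as absent heartbeat or coagulation by two blinded observers, after sealed static exposure beginning at 6–8 hpf at 26C. Larvae were rinsed free of chemical at 5 dpf, and activity was fitted relative to DMSO.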

[10] = CCTE_Padilla_ZF_Score.Tail: CCTE's 144 Hour Post-fertilization zebrafish Assay Score for Tail Malformation, Padilla Lab (AID 2284414)
How it was run: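 Tail malformations were scored at 6 dpf by two blinded assessors under a stereo microscope. Chorionated embryos had been exposed from 6-8 hpf in sealed wells of 10% Hanks' at 26 C, then rinsed free of chemical at 5 dpf.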

Structure (SMILES): ClC1C(Cl)C(Cl)C(Cl)C(Cl)C1Cl (stereo not drawn)
- AC50 [1]: 8.89 µM (active)

Structure (SMILES): O=C(O)C(F)(F)C(F)(F)C(F)(F)C(F)(F)C(F)(F)C(F)(F)C(F)(F)F
- outcome [2]: inactive
- outcome [3]: inactive
- outcome [4]: inactive
- outcome [5]: inactive
- outcome [6]: inactive
- outcome [7]: inactive
- outcome [8]: inactive
- outcome [9]: inactive
- outcome [1]: inactive
- outcome [10]: inactive

Structure (SMILES): O=S(=O)(O)C(F)(F)C(F)(F)C(F)(F)C(F)(F)C(F)(F)C(F)(F)C(F)(F)C(F)(F)F
- AC50 [2]: 51.8 µM (active)
- outcome [2]: inactive
- AC50 [3]: 32.7 µM (active) and 16.7 µM (active)
- AC50 [4]: 8.88 µM (active) and 9.43 µM (active)
- AC50 [5]: 8.88 µM (active) and 7.83 µM (active)
- AC50 [6]: 26.6 µM (active)
- outcome [6]: inactive
- AC50 [7]: 8.69 µM (active) and 3.21 µM (active)
- AC50 [8]: 8.18 µM (active) and 3.91 µM (active)
- AC50 [9]: 10.7 µM (active) and 21.1 µM (active)
- AC50 [1]: 8.72 µM (active) and 4.84 µM (active)
- AC50 [10]: 8.73 µM (active) and 32.7 µM (active)
